Reference: PMC4336329 (PLoS ONE, 2015)
The campaign covered roughly 310,000 compounds. About 14,000 (4.5%) showed an effect of 50% or more. The effect is printed as a negative number. The list comes from a sample in which strong results are over-represented; it also holds similar structures and randomly drawn compounds.

These molecules were tested against human ether-à-go-go-related gene (hERG) potassium channel (human, UniProt Q12809) (assay: primary screen, population patch clamp on CHO cells stably expressing hERG; higher = less effect of the substance).
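Also: peak tail current of the secondary pulse compared with the same well before compound.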

Sequence of human ether-à-go-go-related gene (hERG) potassium channel (Q12809 whole entry, looked up): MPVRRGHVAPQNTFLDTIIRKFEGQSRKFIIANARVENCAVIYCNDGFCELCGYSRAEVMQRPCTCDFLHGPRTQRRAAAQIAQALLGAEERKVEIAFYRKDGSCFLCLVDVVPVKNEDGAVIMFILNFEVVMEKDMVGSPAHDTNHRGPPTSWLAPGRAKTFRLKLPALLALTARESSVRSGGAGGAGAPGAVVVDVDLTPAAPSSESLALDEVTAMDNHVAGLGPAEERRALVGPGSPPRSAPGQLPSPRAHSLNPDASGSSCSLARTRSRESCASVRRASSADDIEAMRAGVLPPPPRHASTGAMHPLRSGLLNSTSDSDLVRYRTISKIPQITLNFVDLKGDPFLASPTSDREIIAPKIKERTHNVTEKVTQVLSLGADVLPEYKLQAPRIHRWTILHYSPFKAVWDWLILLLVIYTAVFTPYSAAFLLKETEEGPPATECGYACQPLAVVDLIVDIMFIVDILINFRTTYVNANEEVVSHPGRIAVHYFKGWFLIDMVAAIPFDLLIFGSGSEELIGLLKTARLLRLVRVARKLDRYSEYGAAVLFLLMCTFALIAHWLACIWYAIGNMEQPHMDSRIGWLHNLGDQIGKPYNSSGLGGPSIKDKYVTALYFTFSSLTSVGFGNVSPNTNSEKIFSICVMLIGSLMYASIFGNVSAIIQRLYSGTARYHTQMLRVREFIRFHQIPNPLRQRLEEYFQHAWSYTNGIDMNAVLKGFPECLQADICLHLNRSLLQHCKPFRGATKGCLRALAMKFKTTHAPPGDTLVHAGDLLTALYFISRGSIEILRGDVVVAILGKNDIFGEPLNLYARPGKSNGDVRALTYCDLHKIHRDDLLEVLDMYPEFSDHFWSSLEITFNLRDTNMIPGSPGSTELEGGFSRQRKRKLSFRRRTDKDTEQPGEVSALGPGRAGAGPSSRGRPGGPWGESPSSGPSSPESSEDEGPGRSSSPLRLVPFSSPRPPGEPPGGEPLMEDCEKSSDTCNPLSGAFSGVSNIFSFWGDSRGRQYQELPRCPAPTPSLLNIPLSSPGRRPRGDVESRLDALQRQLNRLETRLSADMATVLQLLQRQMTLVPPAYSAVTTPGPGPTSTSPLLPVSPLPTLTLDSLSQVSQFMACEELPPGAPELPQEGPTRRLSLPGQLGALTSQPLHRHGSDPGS

| Structure (SMILES) | hERG current change (%, negative = inhibition) at 10uM |
| --- | --- |
| O=C(C1=C[C@H](c2coc3ccccc3c2=O)C[C@H](OCCCCO)O1)N1CCN(Cc2ccccc2)CC1 | -61.5% |
| CCOC(=O)CSc1ccc2nnc(-c3cccs3)n2n1 | -51.2% |
| CCOC(=O)N1CCC(N2Cc3cccc(C(=O)N4CC(C)CC(C)C4)c3C2=O)CC1 (stereo not shown) | 6.31% |
| COc1ccc(NC(=O)C2CCN(C(=O)c3ccco3)CC2)c(OC)c1 | 22.3% |
| O=S(=O)(c1ccc(Br)cc1)N1CCn2c(nc3ccccc32)C1 | -7.4% |
| Cc1ccc(S(=O)(=O)N2CCN(C(=O)COC(=O)CCc3ccccc3)CC2)c(C)c1 | -8.38% |
| COc1ccc2c(c1)[nH]c1c(N3CCN(Cc4ccc5c(c4)OCO5)CC3)ncnc12 | -74% |
| O=C(C1CCCN(Cc2cc(Br)ccc2O)C1)N1CCCCC1.O=C(O)C(=O)O (stereo not shown) | -31.6% |
| CCCOc1ccc(N2C(=O)CC(N3CCN(c4ccc([N+](=O)[O-])cc4)CC3)C2=O)cc1 (stereo not shown) | -73.8% |
| O=S(=O)(c1cccc2nonc12)N1CCN(c2ccccc2F)CC1 | 4.42% |
| COc1cc2ccccc2cc1C(=O)N(CCN(C)C)c1nc2c(F)cccc2s1.Cl | -38.4% |
| CN(Cc1nc2ccccc2c(=O)[nH]1)C(=O)COc1ccccc1Cc1ccccc1 | -43.3% |
| Nc1c(C(=O)c2ccc(Cl)cc2)sc2nc3c(cc12)CCC3 | 12% |
| O=C(NCCSCc1ccccc1)c1ccc(Cl)c(S(=O)(=O)N2CCOCC2)c1 | -50% |
| CCC(=O)Oc1ccc(-c2cnc3ccccc3n2)cc1 | 13.5% |
| CCN1C(Nc2ccccc2)=NC[C@@H]1CC(C)C | 3.75% |
| CSCCC(NC(=O)COc1ccccc1)C(=O)N1CC(C)CC(C)C1 (stereo not shown) | -41.4% |
| Cl.N=c1n(CCO)c2ccccc2n1Cc1ccccc1Cl | -20% |
| CC1CCN(C2=NN3C(=N)/C(=C\c4ccc(OC(=O)c5ccco5)cc4)C(=O)N=C3S2)CC1 | 12.6% |
| CC(=O)Nc1sc2c(c1C#N)CCC(C)C2 (stereo not shown) | -3.48% |

| Structure (SMILES) | hERG current change (%, negative = inhibition) at 10uM |
| --- | --- |
| Cc1nn(C)cc1CN1CCC(n2nccc2NC(=O)CCCc2ccccc2)CC1 | -3.27% |
| CC(OCC(O)CN1CCCCC1CCO)c1ccc(Cl)cc1 (stereo not shown) | 4.2% |
| O=C(c1ccc(=O)[nH]c1)N1CCN(S(=O)(=O)c2cc(C(F)(F)F)ccc2Cl)CC1 | -13.4% |
| CC(C)C[C@@H](CO)N1CCN(Cc2ccccc2)CCC1=O | 6.02% |
| CCn1ccnc1CN1CCCC(CO)(Cc2cccc(OC)c2)C1 (stereo not shown) | -17.7% |
| O=C(Oc1ccc([N+](=O)[O-])cc1)N1CCC(N2CCCCC2)CC1 | -65.4% |
| COc1cccc(CNC(=O)CCCc2nnc3n(C)c(=O)c4sccc4n23)c1 | -22.2% |
| Brc1cccc(-c2nnc3sc(CNC4CCCC4)cn23)c1 | -16.2% |
| CCNC(=S)NC1CC2CCCC(C1)N2Cc1ccc(C)cc1 (stereo not shown) | -48.1% |
| COCCCn1c(C(=O)N2CCOCC2)cc2c(=O)n3ccccc3nc21 | 2.75% |
| CS(=O)(=O)c1ccc(NC(=O)c2cccc(-n3cnnn3)c2)cc1 | 12.1% |
| O=C(CCNS(=O)(=O)c1ccc2c(c1)CCC(=O)N2)NCc1ccc2c(c1)OCO2 | 0.608% |
| CC(C(=O)N1CCC2(CC1)OCCO2)C1Sc2ccccc2NC1=O (stereo not shown) | 6.9% |
| CC(NCc1ccc(Cl)c(Cl)c1)C(O)c1ccccc1.Cl (stereo not shown) | -0.311% |
| CC1CCCCN1CC(O)COc1ccc(OCC(O)CN2CCCCC2C)cc1 (stereo not shown) | 16.4% |
| CCOc1ccc(N(C(=O)c2cnsn2)C(C(=O)NC2CCCCC2)c2ccncc2)cc1 (stereo not shown) | -69.4% |
| CN1CCN(C(=O)c2cnn(-c3ccccc3)c2NC(=O)c2ccc([N+](=O)[O-])cc2)CC1 | -51.6% |
| COc1ccc(N2CCN(C(=O)c3ccccc3Br)CC2)c([N+](=O)[O-])c1 | -65.5% |
| Cc1ccc(C(=O)NCCSC2CCCCC2)cc1S(=O)(=O)Nc1ccccc1 | -2.9% |
| Cc1c(C(=O)Oc2cccc3cccnc23)oc2ccccc12 | -4.01% |

| Structure (SMILES) | hERG current change (%, negative = inhibition) at 10uM |
| --- | --- |
| O=C(NNc1cccc([N+](=O)[O-])c1)/C(=C\c1cccnc1)NC(=O)c1ccccc1 | -30.6% |
| CCC(C(=O)OCC(=O)c1c(N)n(CC(C)C)c(=O)n(C)c1=O)c1ccccc1 (stereo not shown) | -2.13% |
| COc1ccc(NC(=O)c2oc3ccc(S(=O)(=O)N4CCOCC4)cc3c2C)cc1 | 3.58% |
| COc1ccc(-c2nc3ccccc3o2)cc1NC(=O)c1ccc(Br)o1 | 4.92% |
| O=C(c1cc(-c2ccccc2)n[nH]1)N1CCc2c([nH]c3ccccc23)C1c1ccccn1 (stereo not shown) | 14.5% |
| COC(=O)c1cc(S(=O)(=O)N2CCN(c3ccc([N+](=O)[O-])cc3)CC2)c[nH]1 | -53.9% |
| COC(=O)[C@@]12CCCN1[C@H](c1ccc(-c3ccccc3)cc1)[C@H]1C(=O)N(C)C(=O)[C@H]12.O=C(O)C(F)(F)F | -14.2% |
| COc1ccc2oc(C(=O)NCc3cc(OC)c(OC)cc3OC)c(C)c2c1 | 0.174% |
| C/C(=N\NC(=O)c1ccncc1)c1cccc(NC(=O)c2ccc(C(C)(C)C)cc2)c1 | -53.7% |
| CCn1c(-c2ccc(N)cc2)nc2ccccc21 | 4.21% |
| COc1ccc(CC(C)NCCc2ccc(OC)c(OC)c2)cc1 (stereo not shown) | -60.3% |
| CCCCCCn1c(=O)c(F)cn(Cc2ccc(OC)c([N+](=O)[O-])c2)c1=O | -40.3% |
| CCCN(CCO)C1CCN(CCc2ccccc2)CC1 | 7.14% |
| C=C(C)C(C)(C#CCN1CCCC1)OC(C)=O (stereo not shown) | -6.48% |
| COc1ccc(C2C(C(C)=O)=C(O)C(=O)N2CCc2c[nH]c3ccccc23)cc1 (stereo not shown) | 13.7% |
| O=S(=O)(NCC(c1cccnc1)N1CCN(Cc2ccccc2)CC1)c1ccc(Cl)cc1 (stereo not shown) | -78.3% |
| C(=N\NC1=Nc2cccc3cccc1c23)/c1cccnc1 | -5.08% |
| CN1CCN(CCCNC(=O)Nc2ccc([N+](=O)[O-])cc2)CC1 | -7.46% |
